Active and inactive are the calls of the source.

Assay [1] relates to Plasmodium falciparum Sir2 (PF13_0152, Sir2A). Briefly: pfSir2 binders on small-molecule microarrays, primary screen, biochemical, small-molecule microarray, 635 nm fluorescence (AID 1098).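 Further: score merges spot fluorescence intensity with its signal-to-noise ratio.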 The settings on record: small-molecule microarray binding, fluorescence 635 nm; higher = more signal.
A short description of assay [2]: small-molecule microarray binders of probe aDKK1, primary screen, biochemical, biotinylated probe, 635/667 nm fluorescence (AID 1099).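 Further: score merges 667nm spot fluorescence with signal to noise across triplicate slides; reference of the scale not given here.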 The settings on record: higher = more signal.
Assay [3] can be described thus: small-molecule microarray binders of probe aCHRDL2, primary screen, biochemical, biotinylated probe, 635/667 nm fluorescence (AID 1100). The settings on record: higher = more signal.
Assay [4] in a line: splicing luciferase reporter signal modulators, primary screen, spliceosome inhibition project, cell-based, HEK293, splice +/- reporter (AID 1101).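 Further: HEK293 cells carrying a splicing-competent luciferase reporter gene; test concentration not given here.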 The settings on record: luminescence, 24 h, higher = more signal, called active from +8 up or from −8 down. (In a reporter assay the amount or activity of a reporter protein is the signal.)
Assay [5] addresses Fibroblast growth factor 10 (Homo sapiens) (UniProt O15520). In words: FGF10 binders on small-molecule microarrays, primary screen, biochemical, small-molecule microarray, 635 nm fluorescence (AID 1102). The settings on record: FGF10 binding, fluorescence 635 nm, higher = more signal.
The subject of assay [6] is glycogen synthase kinase-3 (GSK3A per assay name; protocol says GSK3B). In words: GSK3 binders on small-molecule microarrays, primary screen, biochemical, small-molecule microarray, 635 nm fluorescence, GSK3A (AID 1103). Further: the record names both GSK3A and GSK3B. The settings on record: small-molecule microarray binding, fluorescence 635 nm; higher = more signal.
For assay [7], the target named is Epidermal growth factor receptor (Homo sapiens) (UniProt P00533). In words: EGFR binders on small-molecule microarrays, primary screen, biochemical, small-molecule microarray, 635 nm fluorescence (AID 1104).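 Further: score merges 667 nm emission intensity with spot signal to noise over triplicate slides.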 The settings on record: EGFR binding, higher = more signal.
Chain of Epidermal growth factor receptor (Homo sapiens) (P00533 whole entry, looked up): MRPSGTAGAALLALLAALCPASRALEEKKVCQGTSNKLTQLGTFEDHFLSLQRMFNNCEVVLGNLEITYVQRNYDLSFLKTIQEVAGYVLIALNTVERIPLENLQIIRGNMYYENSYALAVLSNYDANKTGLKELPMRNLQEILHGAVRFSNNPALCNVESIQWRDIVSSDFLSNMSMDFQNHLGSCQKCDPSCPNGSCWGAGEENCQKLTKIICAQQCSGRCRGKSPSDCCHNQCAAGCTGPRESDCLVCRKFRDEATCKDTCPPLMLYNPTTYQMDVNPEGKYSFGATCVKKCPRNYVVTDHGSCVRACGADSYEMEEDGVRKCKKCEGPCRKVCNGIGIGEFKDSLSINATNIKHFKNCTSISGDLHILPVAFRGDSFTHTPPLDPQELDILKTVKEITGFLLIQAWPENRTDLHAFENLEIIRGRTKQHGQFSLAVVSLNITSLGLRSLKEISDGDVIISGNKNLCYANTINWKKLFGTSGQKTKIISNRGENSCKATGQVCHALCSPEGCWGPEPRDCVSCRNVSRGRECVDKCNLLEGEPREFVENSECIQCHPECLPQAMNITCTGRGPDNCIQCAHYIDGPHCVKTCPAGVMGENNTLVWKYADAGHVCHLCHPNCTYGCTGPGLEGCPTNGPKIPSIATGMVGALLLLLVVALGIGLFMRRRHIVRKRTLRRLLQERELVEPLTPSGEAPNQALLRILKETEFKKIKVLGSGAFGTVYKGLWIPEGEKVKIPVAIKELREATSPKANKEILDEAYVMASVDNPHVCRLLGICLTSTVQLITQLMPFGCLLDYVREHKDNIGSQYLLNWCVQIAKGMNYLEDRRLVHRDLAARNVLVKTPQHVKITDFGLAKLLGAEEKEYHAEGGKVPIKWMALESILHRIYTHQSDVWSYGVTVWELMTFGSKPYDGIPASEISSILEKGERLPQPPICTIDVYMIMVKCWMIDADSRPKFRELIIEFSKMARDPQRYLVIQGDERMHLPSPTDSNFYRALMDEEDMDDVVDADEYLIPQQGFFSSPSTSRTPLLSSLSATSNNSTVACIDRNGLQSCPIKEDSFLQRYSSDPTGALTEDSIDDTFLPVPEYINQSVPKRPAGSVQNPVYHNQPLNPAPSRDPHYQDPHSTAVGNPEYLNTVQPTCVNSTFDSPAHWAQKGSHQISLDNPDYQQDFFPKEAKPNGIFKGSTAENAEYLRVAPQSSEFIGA
For assay [8], the target named is Follistatin-related protein 3 (Homo sapiens) (UniProt O95633). Briefly: FSTL3 binders on small-molecule microarrays, primary screen, biochemical, small-molecule microarray, 635 nm fluorescence (AID 1105).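 Further: score merges emission near 667 nm and signal to noise per printed spot across three slides.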 The settings on record: FSTL3 binding, higher = more signal.
Chain of Follistatin-related protein 3 (Homo sapiens) (O95633 whole entry, looked up): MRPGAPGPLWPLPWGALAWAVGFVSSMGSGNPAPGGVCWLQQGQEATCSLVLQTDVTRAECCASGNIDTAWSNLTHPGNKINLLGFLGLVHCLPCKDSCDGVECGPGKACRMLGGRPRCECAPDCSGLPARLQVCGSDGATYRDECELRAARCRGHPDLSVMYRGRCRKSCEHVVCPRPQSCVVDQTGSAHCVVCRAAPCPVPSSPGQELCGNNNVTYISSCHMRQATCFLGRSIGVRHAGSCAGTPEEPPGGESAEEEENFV
Assay [9] has as its target Dickkopf-related protein 1 (Homo sapiens) (UniProt O94907). In words: DKK1 binders on small-molecule microarrays, primary screen, biochemical, small-molecule microarray, 635 nm fluorescence scan (AID 1106).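 Further: score merges emission near 667 nm with signal to noise over three replicate slides.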 The settings on record: DKK1 binding, higher = more signal.
The subject of assay [10] is Inhibin beta A chain (activin A). Briefly: INHBA (activin A) binders on microarrays, primary screen, biochemical, small-molecule microarray, 635 nm fluorescence scan (AID 1107).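 Further: mouse activin A protein probed at 4.33 µg/mL on printed slides; score merges bound-protein fluorescence near 667 nm with spot signal-to-noise.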 The settings on record: small-molecule microarray binding, higher = more signal.

Chain of Dickkopf-related protein 1 (Homo sapiens) (O94907 whole entry, looked up): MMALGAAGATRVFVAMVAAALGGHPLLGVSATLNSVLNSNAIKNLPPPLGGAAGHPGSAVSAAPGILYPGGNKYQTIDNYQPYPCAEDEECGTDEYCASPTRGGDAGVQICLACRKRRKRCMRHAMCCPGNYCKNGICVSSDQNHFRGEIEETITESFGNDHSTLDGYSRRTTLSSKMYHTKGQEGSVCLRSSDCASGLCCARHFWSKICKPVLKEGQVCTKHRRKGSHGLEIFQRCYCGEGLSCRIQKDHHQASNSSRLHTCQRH
Chain of Fibroblast growth factor 10 (Homo sapiens) (O15520 whole entry, looked up): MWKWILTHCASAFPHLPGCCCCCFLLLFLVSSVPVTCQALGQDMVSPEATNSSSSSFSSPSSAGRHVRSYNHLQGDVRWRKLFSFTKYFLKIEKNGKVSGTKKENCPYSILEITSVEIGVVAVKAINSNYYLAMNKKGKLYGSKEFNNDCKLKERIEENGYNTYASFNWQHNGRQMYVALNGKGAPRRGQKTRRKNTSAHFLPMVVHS

Consider `CC(C)c1ccc(NN2C(C(O)c3ccccn3)C=CC3C(=O)N(c4ccccc4)C(=O)C32)cc1` (stereo not given), for which the composite z-score in assay [1] was 1.52; in [2] it was 0.753; in assay [3], 0.105; in assay [5], 1.53; in assay [6], 1.31; in assay [7] it was 0.69. Moreover, the composite z-score was 1.33 in assay [8], 0.454 in assay [9] and -0.75 in [10]. In addition, the z-score in assay [4] is -0.684 (inactive).
With `COCCOC(=O)N1C(=O)[C@@]2(c3cc(C#CCCO)ccc31)[C@H](C(=O)NC[C@H](O)c1ccccc1)[C@H]1C(=O)O[C@H](c3ccccc3)[C@H](c3ccccc3)N1[C@@H]2c1ccccc1OCCO`, the composite z-score in assay [1] was 0.506; in assay [2] it was 0.437; in [3], 0.426; in assay [5], 1.32; in assay [6] it was 1.33; in assay [7] it was 0.938. Further, the figures for the composite z-score in assay [8], in [9] and in assay [10] were 1.41, 1.06 and 0.95, respectively. In addition, the z-score in [4] is -0.183 (inactive).
On to `O=c1c2ccc(Br)cc2nc(-c2ccccc2)n1Cc1cccc(O)c1`, for which the composite z-score in [1] came out at 0.524; in assay [2] it was 0.864; in assay [3], 0.715; in assay [5] it was 0.528; in assay [6], 0.476; in assay [7] it was 0.145. Besides, the composite z-score in [8] came out at 0.547; in assay [9], 0.0301; in [10], 0.41. The z-score in assay [4] is -0.376 (inactive).
Regarding `C[N+](C)(C)CCCCNC(=O)[C@H]1C[C@H]2C(=O)NCC(=O)N2[C@H]1c1ccc(O)cc1`, the composite z-score is 1.29 in assay [1]; 0.0645 in assay [2]; -0.31 in [3]; 1.42 in assay [5]; 1.35 in assay [6]; 1.12 in assay [7]. Besides, the values for the composite z-score in assay [8], in assay [9] and in assay [10] were 1.44, 1.47 and 0.952, respectively. The z-score in [4] is -1.01 (inactive).
For `COCCOC(=O)N1C(=O)[C@@]2(c3cc(C#CCC(C(=O)OC)C(=O)OC)ccc31)[C@H](C(=O)N1CCCCCCC1)[C@H]1C(=O)O[C@H](c3ccccc3)[C@H](c3ccccc3)N1[C@@H]2c1ccc(O)cc1`, the composite z-score stood at 1.36 in [1]; 1.7 in assay [2]; 1.41 in assay [3]; 1.2 in assay [5]; 1.3 in assay [6]; 0.783 in [7]. The figures for the composite z-score in assay [8], in [9] and in assay [10] were 1.45, 1.07 and 1.63, respectively. Besides, the z-score in assay [4] was 0.0931 (inactive).
Consider `OCc1ccc(-c2cc[n+](Cc3cccc(OC(F)(F)F)c3)cc2)cc1`, for which the composite z-score in [1] came out at 0.802; in assay [2] it was 0.44; in [3] it was 0.854; in [5] it was 0.981; in [6], 0.869; in assay [7] it was 1.33. Also, the composite z-score came to 1.48 in assay [8], 1.56 in assay [9] and 1.93 in assay [10]. In addition, the z-score in assay [4] is 1.36 (inactive).
As to `COc1ccc([Si](C)(C)[C@@H]2[C@@H](CC(=O)N(CCO)Cc3ccccc3)O[C@]3(C(=O)N(Cc4ccc(N5CCOC5=O)cc4)c4ccccc43)[C@H]2C)cc1`, the composite z-score in assay [1] came to 0.851; in assay [2], 0.232; in assay [3] it was 0.0947; in assay [5] it was 0.472; in [6], 0.218; in assay [7], 0.467. The values for the composite z-score in assay [8], in assay [9] and in assay [10] were 1.09, 0.71 and 0.529, respectively. Besides, the z-score in [4] is 0.24 (inactive).
Turning to `CC(C)C[C@@H]1NC(=O)[C@@H]2C[C@H](C(=O)NCc3ccc(F)cc3)[C@H](c3ccc(O)cc3)N2C1=O`, the composite z-score in assay [1] was 1.03; in assay [2], 0.0289; in assay [3] it was -0.0756; in assay [5], 0.807; in [6], 0.819; in assay [7], 0.116. The composite z-score was 0.111 in assay [8], 0.284 in [9] and -0.445 in assay [10]. Moreover, the z-score in assay [4] was -0.295 (inactive).
For `Cc1ccc(S[C@]2(C(=O)O)CC(=O)N(C3CCCCC3)[C@@H]2c2ccc(CO)cc2)cc1`, the composite z-score was 1.37 in assay [1]; -0.0047 in assay [2]; 0.571 in [3]; -0.256 in assay [5]; 0.739 in assay [6]; -0.172 in [7]. Moreover, the composite z-score is -0.365 in assay [8], 0.234 in assay [9] and 0.378 in assay [10]. Also, the z-score in assay [4] was 0.134 (inactive).
Regarding `CCOC(=O)C1=CC[C@@H](c2cccc(Br)c2)N(S(=O)(=O)c2ccc(C)cc2)[C@H]1c1ccc([N+](=O)[O-])cc1`, the composite z-score is 1.47 in assay [1]; 0.448 in [2]; -0.0145 in assay [3]; 1.2 in assay [5]; 0.356 in assay [6]; 0.877 in [7]. For the same compound, the values for the composite z-score in [8], in assay [9] and in [10] were 1.32, 0.82 and 0.784, respectively. The z-score in [4] was -0.183 (inactive).
As for `CCOC(=O)C[C@H]1[C@H](OC(=O)Cc2ccc3c(c2)OCO3)[C@@H](NC(=O)c2ccccc2)c2cc(OCCCO)ccc2N1C(=O)c1ccc2ccccc2n1`, the composite z-score was 0.347 in assay [1]; -0.0053 in assay [2]; -0.329 in assay [3]; 0.274 in [5]; 0.329 in assay [6]; 0.548 in [7]. Besides, the composite z-score in [8] was 0.0676; in assay [9], 0.328; in [10], 0.318. The z-score in assay [4] is -2.44 (inactive).
For `COCCOC(=O)N1C(=O)[C@@]2(c3ccccc31)[C@H](c1ccccc1OCCO)N1[C@H](c3ccccc3)[C@H](c3ccccc3)OC(=O)[C@H]1[C@@H]2C(=O)N1CCc2cc(OC)c(OC)cc2C1`, the composite z-score in [1] was found to be 1.1; in [2] it was 0.153; in [3], 0.49; in [5], 0.658; in assay [6], 1.28; in assay [7] it was 0.261. Moreover, the figures for the composite z-score in [8], in [9] and in [10] were 0.788, 0.424 and 0.41, respectively. For the same compound, in [4], the z-score was -1.42 (inactive).
As to `O=C1O[C@H](c2ccccc2)[C@H](c2ccccc2)N2[C@H]1[C@@H](C(=O)NC[C@H](O)c1ccccc1)[C@]1(C(=O)Nc3ccccc31)[C@H]2c1ccccc1OCCO`, the composite z-score is 1.61 in assay [1]; -0.0915 in assay [2]; 0.499 in assay [3]; 0.561 in assay [5]; 0.447 in [6]; 0.0728 in [7]. For the same compound, the composite z-score in [8] is 0.263; in [9], -0.0453; in [10], 0.914. Also, in assay [4], the z-score was -2.06 (inactive).
Take `CC(C)C(CO)N1C(=O)[C@@H]2[C@H]3C(=O)OCC=C[C@H]3OC23C=CCN(CCN2CCOCC2)C(=O)[C@@H]13` (stereo not given in full): the composite z-score in assay [1] was 1.15; in assay [2], -0.385; in assay [3] it was -0.538; in assay [5], -0.505; in assay [6], -0.118; in assay [7] it was -0.409. Moreover, the composite z-score in assay [8] was 0.351; in assay [9] it was 0.286; in assay [10], 0.934. The z-score in assay [4] is 0.653 (inactive).

The values are drawn from PubChem BioAssay.
